# PubChem BioAssay (EPA / NIEHS)
# Results filed as inconclusive are left out. Activity calls are given as the source filed them. Rule for the calls: active = hit-call score of the fitted dose curve at least 0.9, where 1 is the maximum; inconclusive = response in the unintended direction; inactive = score below 0.9.
# How the values were obtained:
# [1] = target: Muscarinic acetylcholine receptor M1 (Homo sapiens) (UniProt P11229); experiment: NVS_GPCR_hM1: NovaScreen (NVS) G Protein-Coupled Receptor Assay for human Muscarinic, M1 Receptor (AID 2283270)
# Chain of Muscarinic acetylcholine receptor M1 (Homo sapiens) (P11229 whole entry, looked up): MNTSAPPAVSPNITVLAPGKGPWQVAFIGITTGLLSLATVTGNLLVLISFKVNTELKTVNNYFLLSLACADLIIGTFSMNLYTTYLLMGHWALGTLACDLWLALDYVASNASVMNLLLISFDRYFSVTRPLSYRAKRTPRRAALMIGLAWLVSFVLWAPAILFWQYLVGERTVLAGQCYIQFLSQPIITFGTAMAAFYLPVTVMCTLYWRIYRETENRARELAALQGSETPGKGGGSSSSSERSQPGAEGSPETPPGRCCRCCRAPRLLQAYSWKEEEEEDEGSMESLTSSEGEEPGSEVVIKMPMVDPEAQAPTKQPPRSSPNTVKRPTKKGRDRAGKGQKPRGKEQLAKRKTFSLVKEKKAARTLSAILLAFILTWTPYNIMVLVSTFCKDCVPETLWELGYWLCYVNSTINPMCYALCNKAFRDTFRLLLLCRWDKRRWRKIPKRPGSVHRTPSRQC
# Outline: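 Cell-free radioligand displacement using membrane protein extracted from CHO cells, read by filter-based scintillation counting 1 h after dosing. Loss of bound signal fitted versus DMSO; primary screen single concentration 25 uM in duplicate, actives followed by concentration series.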
# [2] = target: human Dopamine Receptor D4.4 (DRD4.4), DRD4 (gene 1815) (UniProt P21917); experiment: NVS_GPCR_hDRD4.4: NovaScreen (NVS) G Protein-Coupled Receptor Assay for human Dopamine Receptor D4.4 (DRD4.4) (AID 2283264)
# Outline: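 Radioligand displacement on human DRD4.4 from CHO-derived membranes, 1 hour incubation, bound counts read by filtration and scintillation. Primary screen in duplicate at 25 uM; actives followed up in concentration series.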
# [3] = target: human Dopamine Receptor D2 (DRD2), DRD2 (gene 1813) (UniProt P14416); experiment: NVS_GPCR_hDRD2s: NovaScreen (NVS) G Protein-Coupled Receptor Assay for human Dopamine Receptor D2 (DRD2) (AID 2283266)
# Chain of human Dopamine Receptor D2 (DRD2), DRD2 (gene 1813) (P14416 whole entry, looked up): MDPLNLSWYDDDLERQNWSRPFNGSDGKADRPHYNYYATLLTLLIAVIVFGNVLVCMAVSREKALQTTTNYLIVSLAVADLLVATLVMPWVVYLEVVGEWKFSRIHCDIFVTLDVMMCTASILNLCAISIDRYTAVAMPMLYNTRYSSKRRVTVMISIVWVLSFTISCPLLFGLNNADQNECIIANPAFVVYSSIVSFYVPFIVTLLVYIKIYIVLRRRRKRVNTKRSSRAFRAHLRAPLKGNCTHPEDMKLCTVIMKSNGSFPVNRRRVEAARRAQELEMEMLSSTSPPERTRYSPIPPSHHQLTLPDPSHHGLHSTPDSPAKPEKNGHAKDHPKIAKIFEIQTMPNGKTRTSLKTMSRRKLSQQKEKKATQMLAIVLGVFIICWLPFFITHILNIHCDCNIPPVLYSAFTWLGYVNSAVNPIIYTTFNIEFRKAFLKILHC
# Outline: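 Radioligand displacement used human DRD2 membranes extracted from CHO cells and was read by filter-based scintillation counting after 1.5 hours. Primary screening was in duplicate at 25 uM. Loss of signal versus DMSO was fitted, with concentration series in follow-up.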
# [4] = target: Muscarinic acetylcholine receptor M3 (Homo sapiens) (UniProt P20309); experiment: NVS_GPCR_hM3: NovaScreen (NVS) G Protein-Coupled Receptor Assay for human Muscarinic, M3 Receptor (AID 2283272)
# Chain of Muscarinic acetylcholine receptor M3 (Homo sapiens) (P20309 whole entry, looked up): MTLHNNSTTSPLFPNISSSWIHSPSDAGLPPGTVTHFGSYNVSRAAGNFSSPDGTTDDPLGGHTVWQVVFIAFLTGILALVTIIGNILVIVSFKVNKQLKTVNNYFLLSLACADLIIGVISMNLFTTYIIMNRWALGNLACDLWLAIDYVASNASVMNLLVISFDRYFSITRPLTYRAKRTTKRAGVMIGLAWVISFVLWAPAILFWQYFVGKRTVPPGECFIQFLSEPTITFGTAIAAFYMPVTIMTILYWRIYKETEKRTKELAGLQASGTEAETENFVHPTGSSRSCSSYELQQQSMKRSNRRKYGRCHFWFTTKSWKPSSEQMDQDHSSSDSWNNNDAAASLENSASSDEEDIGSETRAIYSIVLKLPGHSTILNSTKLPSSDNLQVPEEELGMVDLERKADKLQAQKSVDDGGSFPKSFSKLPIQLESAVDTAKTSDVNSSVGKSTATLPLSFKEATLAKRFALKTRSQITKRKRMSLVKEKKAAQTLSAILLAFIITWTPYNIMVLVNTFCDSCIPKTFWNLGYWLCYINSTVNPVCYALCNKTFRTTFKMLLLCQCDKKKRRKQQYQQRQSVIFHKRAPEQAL
# Outline: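 Radioligand displacement binding on human M3 receptor in CHO-derived membranes, 1 h incubation, filter-based scintillation counting. Primary screen in duplicate at 25 uM; actives followed up in concentration series; loss of signal versus DMSO.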
# [5] = target: Muscarinic acetylcholine receptor M2 (Homo sapiens) (UniProt P08172); experiment: NVS_GPCR_hM2: NovaScreen (NVS) G Protein-Coupled Receptor Assay for human Muscarinic, M2 Receptor (AID 2283273)
# Chain of Muscarinic acetylcholine receptor M2 (Homo sapiens) (P08172 whole entry, looked up): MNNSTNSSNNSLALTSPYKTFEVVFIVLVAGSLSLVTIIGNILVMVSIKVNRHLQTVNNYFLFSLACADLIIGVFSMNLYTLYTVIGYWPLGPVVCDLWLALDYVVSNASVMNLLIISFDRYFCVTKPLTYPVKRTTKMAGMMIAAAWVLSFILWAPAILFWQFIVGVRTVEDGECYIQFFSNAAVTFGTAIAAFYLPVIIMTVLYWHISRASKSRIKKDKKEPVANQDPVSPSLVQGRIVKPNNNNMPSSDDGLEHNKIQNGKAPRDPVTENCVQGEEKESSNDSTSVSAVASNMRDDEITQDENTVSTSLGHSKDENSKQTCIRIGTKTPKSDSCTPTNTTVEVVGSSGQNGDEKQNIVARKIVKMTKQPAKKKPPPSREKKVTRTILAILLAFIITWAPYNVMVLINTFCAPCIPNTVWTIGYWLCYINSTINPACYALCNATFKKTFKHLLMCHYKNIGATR
# Outline: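 CHO membrane prep, radioligand + test compound, 1 h; filtration, scintillation count. Screen 25 uM duplicate → conc. series for actives. Readout: decrease in binding vs DMSO control.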
# [6] = target: human Muscarinic, M4 Receptor, CHRM4 (gene 1132) (UniProt P08173); experiment: NVS_GPCR_hM4: NovaScreen (NVS) G Protein-Coupled Receptor Assay for human Muscarinic, M4 Receptor (AID 2283274)
# Chain of human Muscarinic, M4 Receptor, CHRM4 (gene 1132) (P08173 whole entry, looked up): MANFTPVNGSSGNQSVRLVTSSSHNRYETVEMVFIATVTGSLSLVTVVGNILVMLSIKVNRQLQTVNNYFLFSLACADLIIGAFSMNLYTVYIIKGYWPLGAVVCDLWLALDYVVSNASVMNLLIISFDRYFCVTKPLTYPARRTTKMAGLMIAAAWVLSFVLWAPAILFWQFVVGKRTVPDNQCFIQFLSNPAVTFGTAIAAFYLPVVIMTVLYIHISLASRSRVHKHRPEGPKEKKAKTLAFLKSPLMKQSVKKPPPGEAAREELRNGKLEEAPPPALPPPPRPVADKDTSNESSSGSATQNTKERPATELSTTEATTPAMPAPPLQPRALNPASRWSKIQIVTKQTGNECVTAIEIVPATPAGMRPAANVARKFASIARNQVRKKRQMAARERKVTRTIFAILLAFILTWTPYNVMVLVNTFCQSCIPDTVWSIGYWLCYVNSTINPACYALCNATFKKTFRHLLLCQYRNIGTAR
# Outline: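 Cell-free radioligand displacement using CHO-derived human M4 receptor protein, 1 h after dosing; bound radioactivity by filtration and scintillation counting. Primary screen single 25 uM duplicate, actives followed in concentration series.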
# [7] = target: human Adrenergic, Beta 3 Receptor (Adrb3), ADRB3 (gene 155) (UniProt P13945); experiment: NVS_GPCR_hAdrb3: NovaScreen (NVS) G Protein-Coupled Receptor Assay for human Adrenergic, Beta 3 Receptor (Adrb3) (AID 2283262)
# Chain of human Adrenergic, Beta 3 Receptor (Adrb3), ADRB3 (gene 155) (P13945 whole entry, looked up): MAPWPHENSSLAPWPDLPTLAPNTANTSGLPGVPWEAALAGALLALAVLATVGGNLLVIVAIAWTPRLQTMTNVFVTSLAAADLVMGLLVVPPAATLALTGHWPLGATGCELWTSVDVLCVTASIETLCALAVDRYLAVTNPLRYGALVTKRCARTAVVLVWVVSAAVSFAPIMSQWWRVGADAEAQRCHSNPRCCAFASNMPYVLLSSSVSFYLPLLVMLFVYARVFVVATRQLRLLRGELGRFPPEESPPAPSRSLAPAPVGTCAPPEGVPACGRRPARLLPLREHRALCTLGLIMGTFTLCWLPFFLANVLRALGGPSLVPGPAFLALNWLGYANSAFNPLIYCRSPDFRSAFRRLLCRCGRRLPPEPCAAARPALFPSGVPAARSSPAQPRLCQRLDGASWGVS
# Outline: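 Membranes from SK-N-MC cells pretreated with isoproterenol and 8-bromo-cAMP were used in a radioligand competitive displacement binding assay. Binding was read by filter-based scintillation counting 1 hour after dosing. Primary screening was in duplicate at 25 uM, with concentration series in follow-up.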
# [8] = target: human Histamine 1 Receptor (H1), HRH1 (gene 3269) (UniProt P35367); experiment: NVS_GPCR_hH1: NovaScreen (NVS) G Protein-Coupled Receptor Assay for human Histamine 1 Receptor (H1) (AID 2283268)
# Chain of human Histamine 1 Receptor (H1), HRH1 (gene 3269) (P35367 whole entry, looked up): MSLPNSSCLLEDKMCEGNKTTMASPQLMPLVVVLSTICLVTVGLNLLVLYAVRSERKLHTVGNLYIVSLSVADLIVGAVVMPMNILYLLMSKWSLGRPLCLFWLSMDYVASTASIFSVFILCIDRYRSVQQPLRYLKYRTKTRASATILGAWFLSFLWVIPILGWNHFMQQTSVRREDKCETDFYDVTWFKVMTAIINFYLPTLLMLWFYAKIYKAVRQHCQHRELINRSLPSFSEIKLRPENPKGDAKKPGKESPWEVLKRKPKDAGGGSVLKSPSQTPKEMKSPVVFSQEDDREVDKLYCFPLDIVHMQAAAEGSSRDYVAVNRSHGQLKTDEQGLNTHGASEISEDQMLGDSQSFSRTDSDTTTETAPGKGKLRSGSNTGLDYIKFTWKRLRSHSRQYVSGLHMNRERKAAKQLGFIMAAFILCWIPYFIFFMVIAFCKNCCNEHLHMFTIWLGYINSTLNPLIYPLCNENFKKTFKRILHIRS
# Outline: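 Cell-free radioligand displacement at human H1 receptor, 1 h, filter scintillation counting; primary screen 25 uM in duplicate, hits in concentration series; loss of binding fitted vs DMSO.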
# [9] = target: D(1A) dopamine receptor (Homo sapiens) (UniProt P21728); experiment: NVS_GPCR_hDRD1: NovaScreen (NVS) G Protein-Coupled Receptor Assay for human Dopamine Receptor D1 (DRD1) (AID 2283269)
# Chain of D(1A) dopamine receptor (Homo sapiens) (P21728 whole entry, looked up): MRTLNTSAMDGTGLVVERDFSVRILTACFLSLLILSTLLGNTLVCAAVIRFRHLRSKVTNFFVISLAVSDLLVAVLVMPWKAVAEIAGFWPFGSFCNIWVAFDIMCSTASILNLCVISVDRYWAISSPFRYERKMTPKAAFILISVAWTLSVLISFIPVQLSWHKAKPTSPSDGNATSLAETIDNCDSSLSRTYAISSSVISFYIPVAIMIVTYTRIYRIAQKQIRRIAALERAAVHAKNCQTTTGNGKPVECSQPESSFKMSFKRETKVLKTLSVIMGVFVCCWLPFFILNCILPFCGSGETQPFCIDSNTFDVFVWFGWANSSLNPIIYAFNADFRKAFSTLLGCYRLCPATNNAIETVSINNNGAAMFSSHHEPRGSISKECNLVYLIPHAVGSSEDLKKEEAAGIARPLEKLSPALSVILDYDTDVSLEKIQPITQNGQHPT
# Outline: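 HEK293-derived receptor preparation; radioligand competitive displacement; 1 h; filtration + scintillation counting. DMSO = negative control/baseline. Primary: 25 uM, duplicate; secondary: concentration–response for actives.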
# [10] = target: human Leukotriene B4 Receptor 1 (LTB4-BLT1), LTB4R (gene 1241) (UniProt Q15722); experiment: NVS_GPCR_hLTB4_BLT1: NovaScreen (NVS) G Protein-Coupled Receptor Assay for human Leukotriene B4 Receptor 1 (LTB4-BLT1) (AID 2283271)
# Chain of human Leukotriene B4 Receptor 1 (LTB4-BLT1), LTB4R (gene 1241) (Q15722 whole entry, looked up): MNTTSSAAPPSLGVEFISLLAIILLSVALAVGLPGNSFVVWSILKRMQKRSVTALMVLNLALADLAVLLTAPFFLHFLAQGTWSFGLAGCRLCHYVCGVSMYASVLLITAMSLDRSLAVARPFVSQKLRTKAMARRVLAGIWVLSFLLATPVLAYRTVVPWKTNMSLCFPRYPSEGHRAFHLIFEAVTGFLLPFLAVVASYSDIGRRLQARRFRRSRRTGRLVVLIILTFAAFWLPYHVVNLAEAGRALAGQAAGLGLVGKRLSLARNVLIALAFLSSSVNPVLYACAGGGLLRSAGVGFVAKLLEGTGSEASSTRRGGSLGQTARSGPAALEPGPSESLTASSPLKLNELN
# Outline: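 Radioligand displacement binding on receptor extracted from human neutrophils, cell-free, 1 h after dosing; filter-based scintillation counting. Primary screen in duplicate at 25 uM, actives retested in concentration-response up to 50 uM; loss of signal versus DMSO.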
# [11] = system: rabbit Platelet Activating Factor Receptor (PAF), gene 100354046; experiment: NVS_GPCR_rabPAF: NovaScreen (NVS) G Protein-Coupled Receptor Assay for rabbit Platelet Activating Factor Receptor (PAF) (AID 2283287)
# Outline: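 Rabbit platelet membrane preparation; radioligand displacement read by filter-based scintillation counting 1 h after dosing, loss of signal versus DMSO. Primary screen in duplicate at 25 uM, actives followed up in concentration series.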
# [12] = target: rat Serotonin, 5-Hydroxytryptamine Receptor 1 (5HT1), Non-Selective Binding, Htr1a (gene 24473) (UniProt P19327); experiment: NVS_GPCR_r5HT1_NonSelective: NovaScreen (NVS) G Protein-Coupled Receptor Assay for rat Serotonin, 5-Hydroxytryptamine Receptor 1 (5HT1), Non-Selective Binding (AID 2283286)
# Outline: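 Rat cortical membranes, radioligand displacement, 1 h incubation, read by filter scintillation. Primary screen in duplicate at 25 uM. Hits (e.g. ≥30% inhibition) went to concentration-response up to 50 uM, fitted as loss of binding versus DMSO.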
# [13] = target: Type-1 angiotensin II receptor (Homo sapiens) (UniProt P30556); experiment: NVS_GPCR_hAT1: NovaScreen (NVS) G Protein-Coupled Receptor Assay for human Angiotensin II receptor type 1 (AT1) (AID 2283263)
# Chain of Type-1 angiotensin II receptor (Homo sapiens) (P30556 whole entry, looked up): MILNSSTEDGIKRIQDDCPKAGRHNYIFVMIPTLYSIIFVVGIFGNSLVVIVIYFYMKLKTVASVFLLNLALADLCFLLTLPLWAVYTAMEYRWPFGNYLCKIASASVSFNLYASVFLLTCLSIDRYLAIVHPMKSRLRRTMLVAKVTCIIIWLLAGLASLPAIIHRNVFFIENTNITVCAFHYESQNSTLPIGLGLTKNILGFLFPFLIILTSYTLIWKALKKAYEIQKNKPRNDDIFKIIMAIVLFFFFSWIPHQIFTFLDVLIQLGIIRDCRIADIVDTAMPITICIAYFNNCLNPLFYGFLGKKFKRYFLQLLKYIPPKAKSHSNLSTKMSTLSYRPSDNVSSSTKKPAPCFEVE
# Outline: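 Membranes from KAN-TS cells; radioligand competitive displacement, 3 h, filtration and scintillation counting. Single-point duplicate screen at 25 uM, then concentration-response up to 50 uM for hits; loss of signal fitted versus DMSO.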
# [14] = target: human Neuropeptide Receptor Y1 (NPY1), NPY1R (gene 4886) (UniProt P25929); experiment: NVS_GPCR_hNPY1: NovaScreen (NVS) G Protein-Coupled Receptor Assay for human Neuropeptide Receptor Y1 (NPY1) (AID 2283276)
# Outline: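 Cell-free radioligand binding using receptor extracted from SK-N-MC cells, 1 h incubation, filter-based scintillation counting. Primary screen single concentration 25 uM in duplicate; actives followed in concentration series. Loss of bound signal scored versus DMSO.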
# [15] = target: human Neurokinin, NK2 Receptor, TACR2 (gene 6865) (UniProt P21452); experiment: NVS_GPCR_hNK2: NovaScreen (NVS) G Protein-Coupled Receptor Assay for human Neurokinin, NK2 Receptor (AID 2283278);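 note: actives reduce bound radioligand signal relative to DMSO baseline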
# Chain of human Neurokinin, NK2 Receptor, TACR2 (gene 6865) (P21452 whole entry, looked up): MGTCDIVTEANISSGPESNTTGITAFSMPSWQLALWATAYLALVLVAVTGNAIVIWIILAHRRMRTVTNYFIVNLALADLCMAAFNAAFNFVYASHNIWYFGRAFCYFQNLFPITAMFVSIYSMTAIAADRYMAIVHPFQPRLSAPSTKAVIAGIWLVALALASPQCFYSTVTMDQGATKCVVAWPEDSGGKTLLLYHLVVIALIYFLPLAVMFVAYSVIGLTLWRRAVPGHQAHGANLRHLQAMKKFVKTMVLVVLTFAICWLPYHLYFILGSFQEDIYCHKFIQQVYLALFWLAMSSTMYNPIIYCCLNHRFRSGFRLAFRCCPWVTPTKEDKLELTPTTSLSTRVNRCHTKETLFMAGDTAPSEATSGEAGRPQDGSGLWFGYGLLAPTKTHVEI
# Outline: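 Filter-based scintillation counting measured radioligand bound to receptor extracted from CHO cells, 4 hours after compound addition. Chemicals screened first at 25 uM in duplicate, with actives retested in concentration series relative to DMSO.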
# [16] = target: mouse Cholecystokinin, CCK1 Receptor (CCKA), Cckar (gene 12425) (UniProt O08786); experiment: NVS_GPCR_mCCKAPeripheral: NovaScreen (NVS) G Protein-Coupled Receptor Assay for mouse Cholecystokinin, CCK1 Receptor (CCKA) (AID 2283285)
# Outline: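 Radioligand competitive displacement on mouse pancreatic membranes, 2 h incubation; filter-based scintillation counting, loss of signal versus DMSO. Single-concentration screen at 25 uM in duplicate, actives retested in concentration-response up to 50 uM.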
# [17] = target: human Vasopressin 1A Receptor (V1A), AVPR1A (gene 552) (UniProt P37288); experiment: NVS_GPCR_hV1A: NovaScreen (NVS) G Protein-Coupled Receptor Assay for human Vasopressin 1A Receptor (V1A) (AID 2283284)
# Outline: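 Cell-free radioligand displacement on human platelet preparations, 1.5 h incubation, filter-based scintillation counting. Chemicals first tested in duplicate at 25 uM; actives then run in concentration-response up to 50 uM, loss of signal fitted against DMSO.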
smiles,measurement,setting,value
COC(=O)NS(=O)(=O)c1ccc(N)cc1,outcome,[1],inactive
CCCN(CC)CC1COC2(CCC(C(C)(C)C)CC2)O1 (stereo not drawn),AC50,[2],7.95 µM (active)
same,outcome,[3],inactive
same,AC50,[1],4.97 µM (active)
same,AC50,[4],8.78 µM (active)
same,AC50,[5],4.96 µM (active)
same,AC50,[6],3.3 µM (active)
O=C(O)c1c(Cl)ccc2cc(Cl)cnc12,outcome,[7],inactive
CCOP(=O)(OCC)Oc1nc(Cl)c(Cl)cc1Cl,outcome,[8],inactive
same,outcome,[9],inactive
same,outcome,[5],inactive
Clc1nc(Cl)nc(Nc2ccccc2Cl)n1,outcome,[8],inactive
COc1cc(OC)nc(NC(=O)NS(=O)(=O)c2ncccc2OCC(F)(F)F)n1,outcome,[10],inactive
N#Cc1c[nH]cc1-c1cccc2c1OC(F)(F)O2,outcome,[2],inactive
same,outcome,[1],inactive
COP(=S)(OC)SCn1nnc2ccccc2c1=O,outcome,[8],inactive
same,AC50,[11],25 µM (active)
COCC(C)N(C(=O)CCl)c1c(C)csc1C (stereo not drawn),outcome,[10],inactive
Cc1ccc(N=CN(C)C=Nc2ccc(C)cc2C)c(C)c1,outcome,[9],inactive
same,outcome,[6],inactive
same,AC50,[12],0.463 µM (active)
CCCCOCN(C(=O)CCl)c1c(CC)cccc1CC,outcome,[10],inactive
COC(=O)N(C(=O)N1CO[C@@]2(C(=O)OC)Cc3cc(Cl)ccc3C2=N1)c1ccc(OC(F)(F)F)cc1,outcome,[13],inactive
same,outcome,[10],inactive
O=C1C2CC=CCC2C(=O)N1SC(Cl)(Cl)Cl (stereo not drawn),AC50,[13],13.4 µM (active)
same,AC50,[3],25 µM (active)
same,AC50,[9],9.65 µM (active)
same,AC50,[14],9.25 µM (active)
same,AC50,[15],4.9 µM (active)
CC1(C)C(C=C(Cl)Cl)C1C(=O)OC(C#N)c1cccc(Oc2ccccc2)c1 (stereo not drawn),outcome,[13],inactive
same,outcome,[15],inactive
same,AC50,[16],17.1 µM (active)
CN/C(=N\[N+](=O)[O-])NCc1cnc(Cl)s1,outcome,[7],inactive
same,outcome,[17],inactive
CCCCC(C#N)(Cn1cncn1)c1ccc(Cl)cc1 (stereo not drawn),AC50,[1],5.56 µM (active)
same,AC50,[4],8.08 µM (active)
same,AC50,[5],14.6 µM (active)
same,AC50,[6],7.69 µM (active)
CCOc1cc(C(C)(C)C)ccc1C1COC(c2c(F)cccc2F)=N1 (stereo not drawn),outcome,[9],inactive
CCC(C)n1c(=O)[nH]c(C)c(Br)c1=O (stereo not drawn),outcome,[8],inactive
same,outcome,[4],inactive
CC(C)=CC1C(C(=O)OCc2coc(Cc3ccccc3)c2)C1(C)C (stereo not drawn),AC50,[9],11.5 µM (active)
CC(C)Oc1cccc(NC(=O)c2ccccc2C(F)(F)F)c1,outcome,[7],inactive
